In the library only some 6.5% were active in any assay of this set; here they are far more common.
FMDV antiviral: High Throughput Screening for Foot and Mouth Disease Virus Antivirals; FMDV antiviral cell-based qHTS; Potency, µM (series often up to 57.9 µM), for the others: at the highest dose activity change, negative = inhibition, usual class: inhibitors; hit rate 1.2% among 410,000; AID 1159524, 2015; calls by dose curve; tested in HEK293T cells; also: read-out not given here; potency is read from the fitted curve at half-maximal effect; nearly all actives have a fitted effect of over 45% in size
Marburg entry inh: qHTS for inhibitors of binding or entry into cells for Marburg Virus; Marburg virus pseudotyped entry inhibition, cell reporter; Potency, µM (series often up to 37.8 µM), without a hit: top-dose activity change, negative = inhibition, usual class: inhibitors; hit rate 1.8% among 300,000; calls by dose curve; tested in HEK293 cells; also: potency is read from the fitted curve at half-maximal effect
HCMV inh: qHTS Assay for inhibitors of the human cytomegalovirus (HCMV); HFF cells, HCMV-luciferase reporter, 72 h; hits give low values; activity change, negative = inhibition, % at 57.5 µM; hit rate 4.5% among 410,000; in the data active = activity change below about -60%; inconclusive = no clear call, values can overlap the other calls; inactive = above about -39%
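After 16 h attachment at 37C, HFF cells received test compound and HCMV-luciferase (1 PFU/cell); reporter luminescence read 72 h later, data normalized against buffer-only and known inhibitor Salinomycin.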
LASV entry inh: qHTS for Inhibitors of binding or entry into cells for Lassa Virus. Potency, µM (series often up to 37.9 µM), for inactives: top-dose activity change, negative = inhibition, hits mostly inhibitors. Lassa virus pseudotype entry inhibition, cell reporter. AID 540256, 2011. hit rate 1.2% among 300,000; calls by dose curve; tested in HEK293 cells; also: potency is read from the fitted curve at half-maximal effect; nearly all actives have a fitted effect of over 50% in size
Vaccinia Venus: qHTS for Stage-Specific Inhibitors of Vaccinia Orthopoxvirus: Venus Reporter Primary qHTS; hit rate 0.46% among 330,000; Vaccinia virus Venus reporter expression, fluorescence; Potency, µM (titrated, usually from 36.5 µM), inactives show at the top dose activity change, negative = inhibition, usual class: inhibitors; calls by dose curve; tested in A549 cells; also: potency is read from the fitted curve at half-maximal effect; nearly all actives have a fitted effect of over 30% in size
VACV mCherry inh: qHTS for Stage-Specific Inhibitors of Vaccinia Orthopoxvirus: mCherry Reporter Primary qHTS. AID 720579, 2013. Potency, µM (titrated, usually from 36.5 µM), inactives show at the highest dose activity change, negative = inhibition, usual class: inhibitors. Vaccinia virus mCherry reporter infection, fluorescence. hit rate 0.63% among 310,000; calls by dose curve; tested in A549 cells; also: potency is read from the fitted curve at half-maximal effect; nearly all actives have a fitted effect of over 35% in size
An asterisk follows results filed as active; i = inactive; ? = inconclusive; nt = no result shown; [ ] = another dose, or the depositor's remark. % is scaled to controls: 0 for no effect and ±100 for the full control effect.

SMILES	FMDV antiviral	Marburg entry inh	HCMV inh	LASV entry inh	Vaccinia Venus	VACV mCherry inh
CCC1CN(CCNC(=O)c2cc(C)nn2CC)Cc2cc(OC)ccc2O1 (stereo unspecified)	10%	nt	nt	nt	-10%	-9%
S=C(NCCCN1CCOCC1)Nc1cccc(Cl)c1	5%	-1%	-19	13µM*	-22%	-6%
CCCCSc1ncnc2c1ncn2C1CCCCO1 (stereo unspecified)	-8%	?	131	?	-10%	i
COc1cccc(NC(=O)N(C)C[C@H]2Oc3cc(Br)ccc3S(=O)(=O)N([C@H](C)CO)C[C@H]2C)c1	-4%	nt	-1	nt	-17%	-22%
Cn1c(N)c(C(=O)CSc2nc3ccccc3c(=O)n2CCCN2CCOCC2)c(=O)n(C)c1=O	7%	nt	-1	nt	nt	nt
CC(=O)Nc1cnn(Cc2ccc(Br)cc2)c1	-17%	12%	22	2%	nt	nt
O=C(COC(=O)c1cccnc1)Nc1ccc2c(c1)OCO2	2%	nt	-84*	nt	nt	nt
COCCN(C(=O)CCc1ccccc1OC)c1nnc(-c2cccnc2)s1	?	nt	-61*	nt	nt	nt
COc1ccc(-c2noc(N3CCC(C(=O)N4CCN(c5cccc(OC)c5)CC4)CC3)n2)cc1	?	nt	-84*	-11%[46.1 µM]	-10%[7.34 µM]	-2%[7.34 µM]
CC(=O)N1CCN(c2ccc(NC(=O)c3ccc4c(c3)OCCO4)cc2)CC1	nt	20%	-23	18%	-12%	i
O=C(O)c1ccc(-[n+]2c(-c3ccccc3)cc(-c3ccccc3)cc2-c2ccccc2)cc1	2%	nt	6	nt	0%	i
CCOc1ccc(CCNC(=O)c2cnc3sc(N4CCCC4)nn3c2=O)cc1	28µM*	nt	-24	?	?	?
O=C(/C=C/c1ccc2ccccc2n1)N1CCN(c2ccccc2)CC1	-16%	?	-21	-6%[46.1 µM]	-15%	-7%
COc1ccc(C)cc1Nc1nc2c(S(=O)(=O)c3cccc(Cl)c3)nnn2c2ccsc12	-9%	nt	-14	9%[46.1 µM]	-2%	2%
COc1cnc(-c2ccccn2)nc1N(C)C	-10%	?	-99*	?	-27%	?
Cc1cccc(NC(=S)NCC(c2cccnc2)N(C)C)c1 (stereo unspecified)	-20%	1%	-71*	0%	-11%	i
CC(C)Oc1ccc(CN2CCC(n3nccc3NC(=O)C3CC3)CC2)cc1	-1%	-3%	-70*	-3%	-16%	i
CCOc1ccc(C(Nc2cccnc2)c2cc(Cl)c3cccnc3c2O)cc1 (stereo unspecified)	-14%	?	-94*	?	?	?
O=[N+]([O-])c1ccc(N2CCCCC2)cn1	35%	nt	5	nt	nt	nt
CC(=O)c1ccc(C(=O)NCC2Cc3cccc(-c4ncccn4)c3O2)cc1 (stereo unspecified)	6%	nt	nt	nt	5%	-10%
CCOC(=O)c1c(C)[nH]c(C(=O)N/N=C/c2cc([N+](=O)[O-])ccc2O)c1C	-12%	?	4	6.5µM*	-9%	i
COc1ccc(CC2(C)OC(c3ccc(C)c([N+](=O)[O-])c3)=NN2C(C)=O)cc1 (stereo unspecified)	?	?	-9	0.79µM*	-16%	-22%
COc1ccc(C(C(=O)NC(C)(C)C)N(CCc2ccccc2)C(=O)CCC(=O)Nc2cc(C)on2)cc1 (stereo unspecified)	35%	8.9µM*	1	-4%	-23%	-23%
CC1(C)CC(=O)C=C(c2ccc(-c3ccc4[nH]ccc4c3)cc2)C1=O	-26%	nt	-37	nt	-16%	-19%
CCSc1nc2ccccc2n1CC(N)=O	-17%	16%	-24	-1%	nt	nt
SMILES	FMDV antiviral	Marburg entry inh	HCMV inh	LASV entry inh	Vaccinia Venus	VACV mCherry inh
Cn1c(-c2cccc(F)c2)cc2cnc(Nc3cccnc3)cc21	nt	nt	7	nt	nt	nt
O=[N+]([O-])c1ccc(SCc2ccncc2)nc1	8%	nt	-84*	nt	-16%	-20%
Cc1cc(C)c2nc(Nc3nc(CSc4nc5ccccc5[nH]4)cc(=O)[nH]3)nc(C)c2c1	?	6%[46.1 µM]	-65*	3%[46.1 µM]	-15%	-3%
CCCNC(=O)C1CC(c2ccc(C(F)(F)F)cc2)=NO1 (stereo unspecified)	13%	nt	17	nt	-2%	i
Cc1nc2ccccc2n1C1CCN(C(=O)Nc2ccccc2)CC1	10%	8%[46.1 µM]	-22	-3%[46.1 µM]	-12%	i
COC(=O)c1sc2nc3c(c(-c4cccs4)c2c1N)CCCC3	-21%	23%	?	8%	-16%	-7%
C/C(=N\NC(=O)c1cc(-c2cccs2)nc2ccccc12)c1ccccn1	?	4.6µM*	-101*	6.5µM*	nt	nt
COc1ccc(C2C(=O)N(C3CCCCCC3)CC(=O)N2Cc2ccc(C)cc2)cc1OC (stereo unspecified)	-18%	nt	-26	-26%[46.1 µM]	-7%	-1%
COc1cccc(CN(C)CC2CCCN(CCc3ccccc3C)C2)c1 (stereo unspecified)	-23%	nt	-21	nt	nt	nt
Cc1cccc(N2CCN(c3ncnc4onc(-c5ccc(F)cc5)c34)CC2C)c1 (stereo unspecified)	?	nt	-16	-10%[46.1 µM]	1%	-6%
CCOC(=O)c1c(NC(=O)c2ccc(Br)cc2)sc2c1CCCC2	-19%	nt	-10	8%[46.1 µM]	1%	-8%
CC(C)c1c(C(=O)NCC2(N3CCOCC3)CCCC2)cnn1-c1nccc(-c2cccs2)n1	8%	nt	nt	nt	-8%	-13%
NC12NC(=O)C3(O)C4C5CC(C6C5C3C61)C42 (stereo unspecified)	-5%	-24%[46.1 µM]	-11	-1%	6%	6%
CO[C@H]1C=CO[C@@]2(C)Oc3c(C)c(O)c4c(O)c(c(C=NN5CCN(C)CC5)c(O)c4c3C2=O)NC(=O)C(C)=CC=C[C@H](C)[C@H](O)[C@@H](C)[C@@H](O)[C@@H](C)[C@H](OC(C)=O)[C@H]1C	-11%[16.9 µM]	nt	nt	nt	nt	nt
COc1cc(/C=C2\SC(N)=NC2=O)ccc1O	14%	?	-75*	-2%[46.1 µM]	?	-17%
CN1CCN(C(=O)/C=C/c2ccc([N+](=O)[O-])o2)CC1	-16%	nt	-101*	nt	?	-23%
Cc1cccc(C)c1NC(=O)C(CCc1ccccc1)N(C(=O)c1ccc(F)cc1)c1ccccc1F (stereo unspecified)	nt	nt	-70*	nt	nt	nt
Cc1cccc(NC(=O)CSc2nc(=O)n(CCN3CCOCC3)c3c2CCC3)c1C	-16%	nt	-36	-3%[46.1 µM]	-10%[7.34 µM]	-10%[7.34 µM]
COc1ccc(Cl)cc1C(=O)NCCc1ccc(S(=O)(=O)NC(=O)NC2CCCCC2)cc1	-17%	?	-63*	-23%	-11%	-18%
Cc1cc(C)c(-n2c(SCCS(=O)(=O)c3ccc(F)cc3)n[nH]c2=O)c(C)c1	-25%	?	-24	?	2.8µM*	2µM*
Cc1ccc(CCNC(=O)CN2C(=O)COc3ccc(S(=O)(=O)N4CCC(C)CC4)cc32)cc1	-1%	nt	?	-16%[46.1 µM]	-15%	-16%

Source: PubChem BioAssay
